PubChem BioAssay (Tox21)
Inconclusive results are not listed. Activity calls are given as the source filed them. The call rests on the fitted dose curve; in most records, active means well fitted cell-killing curve with a large enough effect in the repeat runs; inconclusive means weak or mixed curves, or effect the other way; inactive means flat fitted curve, though single readings scatter.

Assay: cAMP Responsive Elements (CRE) small molecule agonists, cell-based qHTS assay: qHTS cell viability counter screen (AID 2060914); further: nearly all actives have a fitted effect of over 50% in size
Details: CRE-bla HEK293T viability, CellTiter-Glo luminescence, 5 h; series mostly up to 92.4 µM; activity change, negative = cytotoxicity: at the top concentration
Method in brief: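 Cytotoxicity counter screen multiplexed with the CRE-bla reporter assay in HEK 293T cells: 3 h compound exposure at 37 °C, followed by CellTiter-Glo luminescence measured in the same wells.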
On the % scale 0 is the no-effect control and ±100 the full control effect; potency means the concentration at half of the fitted maximal effect.

Structure (SMILES) | activity change, negative = cytotoxicity | Potency
CC(=O)N(O)CCCCCNC(=O)CCC(=O)N(O)CCCCCNC(=O)CCC(=O)N(O)CCCCCN | -7.84% [at 42.5 µM] (inactive) | 
CCC1(CO)COCOC1 | -2.86% (inactive) | 
CCOC(=O)c1ccccc1C | -7.13% (inactive) | 
CCCCCC#CC(=O)OC | 1.44% (inactive) | 
CCc1cc(Cc2cc(CC)cc(C(C)(C)C)c2O)c(O)c(C(C)(C)C)c1 | -12.5% (inactive) | 
OCCSc1ccccc1 | -12.2% (inactive) | 
CCn1cc(C(=O)O)c(=O)c2cc3c(cc21)OCO3 | -16.8% (inactive) | 
N[C@@H](CSCCCO)C(=O)O | -12.4% [at 18.9 µM] (inactive) | 
CCNc1nc(NC(C)(C)C)nc(OC)n1 | -2.2% (inactive) | 
c1ccc(B(c2ccccc2)c2ccccc2)cc1 | 2.15% (inactive) | 
NS(=O)(=O)c1cc2c(cc1Cl)NC(C1CC3C=CC1C3)NS2(=O)=O (centres undefined) | -1.72% [at 42.5 µM] (inactive) | 
C=C[Si](OCCOC)(OCCOC)OCCOC |  | inactive
O=C1NC(=O)[C@@H]2CC=CC[C@H]12 | -16.1% (inactive) | 
CCCC(=O)OC | -2.04% (inactive) | 
c1ccc2c(c1)-c1cccc3c1c-2cc1ccccc13 |  | inactive
NC(=O)n1c(O)c(C(=O)c2cccs2)c2cc(Cl)ccc21 | -6.91% [at 42.5 µM] (inactive) | 
CCN(Cc1cccc(S(=O)(=O)O)c1)c1ccccc1 | -5.85% (inactive) | 
Cn1cnc2c(F)c(Nc3ccc(Br)cc3Cl)c(C(=O)NOCCO)cc21 | 1.68% [at 42.5 µM] (inactive) | 
CN1C(=O)c2ccc([N+](=O)[O-])cc2C1=O | 8% (inactive) | 
c1ccc(C[P+](c2ccccc2)(c2ccccc2)c2ccccc2)cc1 | 1.69% (inactive) | 

Structure (SMILES) | activity change, negative = cytotoxicity | Potency
C1=CCCC1 | 6% (inactive) | 
Cc1ccc(C(C)(C)O)cc1 | -0.552% (inactive) | 
CC1(C)OC[C@@H](COC(=O)CCc2ccc(OC[C@@H](O)CNCCNC(=O)N3CCOCC3)cc2)O1 | -0.952% [at 42.5 µM] (inactive) | 
CC(CC=O)c1ccccc1 (centres undefined) | -0.752% (inactive) | 
O=C1OC(=O)C2CC=CCC12 (centres undefined) | 2.55% (inactive) | 
ClCCCl | -3.77% (inactive) | 
O=C(Nc1ccccc1)Nc1ccccc1 | -21.4% (inactive) | 
CCCOC(C)=O | -15% (inactive) | 
CN1CCN(CCCN2c3ccccc3Sc3ccc(C(F)(F)F)cc32)CC1 | -21.5% [at 42.5 µM] (inactive) | 
CC(C)c1ccc(C=O)cc1 | -1.58% (inactive) | 
CC(C)(C)CC(C)(C)N | -10.4% (inactive) | 
CCCCCCCCCCCCOCCOCCOCCOCCOCCOCCOCCOCCOCCO |  | 29.8 µM (active)
Cc1ccc(S(=O)(=O)O)c(C)c1 | 11.6% (inactive) | 
O=C(O)c1cc(C(=O)O)cc([N+](=O)[O-])c1 | -8.32% (inactive) | 
CCCCCN(CCCCC)C(=O)C(CCC(=O)O)NC(=O)c1ccc(Cl)c(Cl)c1 (centres undefined) | 14.3% [at 42.5 µM] (inactive) | 
O=C(O)Cc1ccc(CCNS(=O)(=O)c2ccc(Cl)cc2)cc1 | -28.7% [at 42.5 µM] (inactive) | 
O=[N+]([O-])c1c(Cl)cc(Cl)cc1Cl | -1.04% (inactive) | 
O=C1OC(=O)c2cc([N+](=O)[O-])ccc21 | 12.7% (inactive) | 
COc1ccc2cc(CCC(C)=O)ccc2c1 | 2.89% [at 42.5 µM] (inactive) | 
